Assay outcomes (PubChem BioAssay)
VACV mCherry inh: vaccinia inhibition (mCherry reporter); Vaccinia virus mCherry reporter infection, fluorescence; Potency, µM (titrated, usually from 36.5 µM), most hits filed as inhibitors; 310,000 tested, 0.63% active; AID 720579; calls by dose curve; tested in A549 cells; further: nearly all actives have a fitted effect of over 35% in size
Tb PYK inh: blocks Trypanosoma brucei pyruvate kinase. 410,000 tested, 0.12% active. Q57TT1. TbPYK enzyme, Kinase-Glo Plus ATP luminescence, 45 min. Potency, µM (top dose mostly 76.8 µM), actives largely listed as inhibitors; further: nearly all actives have a fitted effect of over 50% in size
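Quantitative HTS: titrated library compounds versus trypanosomal pyruvate kinase in TEA buffer (pH 7.2) containing KCl, MgCl2, BSA and Tween-20. Reactions were initiated with ADP, 130 uM final. Kinase-Glo Plus luminescence was read after 45 min at RT.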
LmPK inhibitor: blocks Leishmania mexicana pyruvate kinase activity; Q27686; Potency, µM (highest dose often 57.5 µM), usual class: inhibitors; purified LmPK, Kinase-Glo ATP luminescence, 1 h; 290,000 tested, 0.37% active
Target sequence (Q27686 whole entry, looked up): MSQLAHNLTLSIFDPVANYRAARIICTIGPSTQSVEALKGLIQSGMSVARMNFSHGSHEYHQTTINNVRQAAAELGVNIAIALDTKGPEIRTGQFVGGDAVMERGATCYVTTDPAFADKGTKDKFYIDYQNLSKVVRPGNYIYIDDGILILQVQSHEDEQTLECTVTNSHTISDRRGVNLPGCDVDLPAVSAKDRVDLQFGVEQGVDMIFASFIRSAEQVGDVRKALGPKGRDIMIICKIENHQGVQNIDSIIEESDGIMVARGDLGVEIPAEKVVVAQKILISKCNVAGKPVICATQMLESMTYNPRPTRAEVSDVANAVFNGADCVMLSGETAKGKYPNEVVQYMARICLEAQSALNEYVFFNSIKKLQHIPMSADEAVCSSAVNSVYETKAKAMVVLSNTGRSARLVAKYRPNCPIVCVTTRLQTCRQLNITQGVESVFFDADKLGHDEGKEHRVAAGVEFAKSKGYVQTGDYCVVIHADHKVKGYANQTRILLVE
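In 50 mM imidazole pH 7.2 with 7 mM MgCl2, LmPK (0.1 nM) turned over PEP (0.5 mM) and ADP (0.1 mM) for 1 h at room temperature. Luciferase read-out of ATP.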
VACV Venus inh: inhibitors of vaccinia virus (Venus reporter). Vaccinia virus Venus reporter expression, fluorescence. Potency, µM (series often up to 36.5 µM), hits mostly inhibitors. 330,000 tested, 0.46% active. AID 720580; calls by dose curve; tested in A549 cells; further: nearly all actives have a fitted effect of over 30% in size
HCMV antiviral: blocks human cytomegalovirus replication. 410,000 tested, 4.5% active. AID 1259415. activity change, negative = inhibition, % at 57.5 µM. HFF cells, HCMV-luciferase reporter, 72 h; hits give low values; in the data active means activity change below about -60%; inconclusive means no clear call, values can overlap the other calls; inactive means above about -39%
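Compounds were evaluated in HFFs infected with an HCMV luciferase reporter virus (MOI 1 PFU/cell). Luciferase in lysates collected 72 h post infection served as the replication measure.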
Hits are given with their value; – = inactive; ? = inconclusive; · = not tested or not shown; + = active, no number; ! = not active in a repeat; [ ] = dose if it differs, or a comment. Most compounds without a hit are left out; they make up all but 5% or so of the library. Unless noted, the call rests on the fitted dose curve; in most records, active means well fitted curve in the direction sought with a large enough effect; inconclusive means small, poorly fitted or top-dose-only effect, or another doubt; inactive means no such curve, though single readings can be large; an effect the other way counts as inactive or inconclusive.

SMILES | VACV mCherry inh | Tb PYK inh | LmPK inhibitor | VACV Venus inh | HCMV antiviral
COc1ccccc1NC(=O)N1CCN(c2ccnc3cc(Cl)ccc23)CC1 | ? | – | – | – | -67
Cc1ccccc1/C=C/c1cc[n+](C)cc1 | · | – | – | · | ?
O=C(CSc1nc2cc(Cl)ccc2s1)NCC1CCCO1 (stereo unspecified) | – | – | · | – | –
CC(C)(C)OC(=O)NCCCCCNC(=O)c1nc[nH]c1C(=O)NCCCCCNC(=O)OC(C)(C)C | ? | – | · | ? | -75
Fc1c(F)c(F)c(N/N=C/c2c[nH]c3ccccc23)c(F)c1F | ? | – | – | ? | -65
COc1ccc(-c2ccc(=O)n(CC(=O)Nc3ccc(OC)c(OC)c3)n2)cc1 | – | –[15.4 µM] | · | – | +
Cc1ccc(/C=C2/Sc3ccc(C(=O)N4CCC5(CC4)OCCO5)cc3NC2=O)cc1 | – | – | – | – | –
CCCC(=O)NC(c1ccco1)c1c(O)ccc2ccccc12 (stereo unspecified) | · | – | – | · | -84
COc1cccc(-c2cn3nc(C)c(C)nc3n2)c1 | – | – | 13µM | – | –
COc1cccc(NC(=O)Nc2cc(C(=O)NC(C)C)ccc2N2CC3CC(C2)c2cccc(=O)n2C3)c1 (stereo unspecified) | · | – | – | · | ?
Cn1c(=O)c2c(SCC(=O)NCc3ccco3)nc(-c3ccccc3F)nc2n(C)c1=O | – | – | · | – | –
CCN(C(=O)CN(C)Cc1c(F)cccc1Cl)c1c(N)n(Cc2ccccc2)c(=O)[nH]c1=O | – | – | – | – | -65
COc1cccc(C2CC(c3cccs3)=NN2C(=O)c2ccco2)c1O (stereo unspecified) | – | – | – | – | –
CCCCN(Cc1cc2cc(OC)ccc2[nH]c1=O)S(=O)(=O)c1ccc(C)cc1 | ? | – | – | – | -70
Cc1cccn2c(=O)cc(COc3cccc(NC(=O)COc4ccc(F)cc4)c3)nc12 | ? | – | · | ? | -90.4
CCCCCCc1cc2cc(C(=O)Nc3cccc(OC)c3)c(=O)oc2cc1O | – | – | – | – | -88
O=C(NCc1cccnc1)c1ccc([N+](=O)[O-])o1 | · | – | – | · | -85
NC(=O)C1CCCN(C(=O)Nc2cccc3ccccc23)C1 (stereo unspecified) | · | – | – | – | -64
O=C(c1ccc([N+](=O)[O-])cc1)N1CCc2ccccc2C1 | – | – | – | – | -67.5
O=[N+]([O-])c1cc(F)c2cccnc2c1O | · | – | – | · | –
CC(C)[C@H](CO)Nc1nc(Nc2ccc(C(=O)O)c(Cl)c2)c2ncn(C(C)C)c2n1 | · | – | · | · | ·
CC(=NNC(=O)c1ccncc1)c1ccc(O)cc1O | ? | – | · | ? | –
CCOC(=O)C1(CCOc2ccccc2)CCN(Cc2ccncc2)CC1 | – | – | – | – | –
CC(=O)OC1CCC2(C)C(CCC3C4CC=C(C(C)=O)C4(C)OC(=O)CC32)C1 (stereo unspecified) | ? | – | · | 11µM | -76
Cc1ccc(CN2CCC(Oc3cccc(C(=O)N(C)CCN(C)C)c3)CC2)cc1C | – | – | – | – | –
SMILES | VACV mCherry inh | Tb PYK inh | LmPK inhibitor | VACV Venus inh | HCMV antiviral
CCSc1nnc(NC(=O)c2cc(-c3ccccc3O)n[nH]2)s1 | ? | – | – | – | –
CC(=O)c1cccc(NC(=O)Nc2cccnc2)c1 | – | – | – | – | -77
O=C(N/N=C/c1ccncc1)c1cc2ccccc2o1 | – | – | – | – | –
Cc1ccc(S(=O)(=O)N2CCOCC2)cc1NC(=O)CN1CCC(Cc2ccccc2)CC1 | – | – | – | – | –
COc1cccc(CN2CCC2(C)C(=O)Nc2cccc(Oc3ccccc3)c2)c1OC (stereo unspecified) | – | – | · | – | -60.8
Cc1ccc2c(c1)COc1c3ccc(C(=O)N4CCOCC4)cc3nn1-2 | – | – | 16µM | ? | –
NC(N)=Nc1nc(-c2ccccc2)c2ccccc2n1 | – | – | – | ? | -95
Cc1ccc(CNS(=O)(=O)c2ccc(C(F)(F)F)cc2)n1C | · | – | – | · | –
CCOC(=O)c1ccc(N2C(=O)c3n[nH]c(-c4ccco4)c3C2c2ccc(OCC)cc2)cc1 (stereo unspecified) | –[7.34 µM] | – | · | –[7.34 µM] | -88
COc1ccc(C2C(=O)N(C3CCCCC3)CC(=O)N2CCC2=CCCCC2)cc1 (stereo unspecified) | – | – | · | – | ?
CCCCn1c(NC(=O)c2ccco2)c(C(=O)OCC)c2nc3ccccc3nc21 | – | – | – | – | -69
Cc1ccc(NC(=O)Cn2c(O)c(N=NC(N)=S)c3ccccc32)cc1 | ? | – | – | 0.282µM | –
Cc1ccc(OCCNC(=O)c2cccc(Oc3ccc(C(F)(F)F)cc3[N+](=O)[O-])c2)cc1 | ? | – | – | ? | -79.9
O=C(COc1ccc(F)cc1)Nc1c(C(=O)N2CCC(N3CCCCC3)CC2)oc2ccccc12 | · | – | – | · | –
CCOC(=O)c1c(Nc2ccccc2N)cc(C)nc1C | – | – | – | – | –
Cc1ccc(S(=O)(=O)N(C)/N=C/c2ccc(N(C)C)cc2)cc1 | ? | – | – | – | ·
O=C(O)/C=C/c1cn(Cc2ccccc2Cl)nc1-c1ccccc1 | – | – | – | – | –
Cc1nc(C2COc3ccccc3O2)sc1C(=O)O (stereo unspecified) | – | – | ? | – | –
O=C(Cn1cc(C(F)(F)F)ccc1=O)N/N=C/c1cccc(Cl)c1Cl | – | – | – | – | –
Cc1nn(C(=O)c2ccccc2)c(C)c1S(=O)(=O)N1CCCCCC1 | – | – | · | – | –
CCCCCNC(=O)c1cc(S(=O)(=O)N2CCCCC2)ccc1F | · | – | – | · | -104.7
Cc1ccc(S(=O)(=O)Nc2ccc(NC(=O)c3cccs3)cc2)cc1 | ? | – | – | – | –
S=C(Nc1ccc(Cl)c(Cl)c1)NC1CCCCC1 | · | – | – | · | -98.9
CCSc1nc(=O)n(-c2ccccc2)c(C)c1C(C)=S | · | – | – | · | –
Cc1cc(C)c(NC(=O)CSc2nc3c(c(=O)n2C)SC(C)C3)c(C)c1 (stereo unspecified) | – | – | – | – | ?
CCOC(=O)c1c(NC(=O)CSc2nnc(-c3ccc(Cl)cc3)o2)sc2c1CCC2 | – | – | · | – | –
O=C1C(Cc2ccccc2)Nc2ncnc(N3CCOCC3)c2N1Cc1ccccc1 (stereo unspecified) | – | – | · | – | -101!
Cc1c(Cl)cccc1N/C(SCC(=O)N1CCCCCC1)=C(/C#N)c1nc2ccccc2s1 | – | – | – | – | -101
CCc1cccc(NC(=O)CN2C(=O)CCc3cc(S(=O)(=O)N4CCOCC4)ccc32)c1 | – | – | · | – | –
COC(=O)c1ccc(S(=O)(=O)NCc2ccc(S(N)(=O)=O)cc2)o1 | –[7.34 µM] | – | – | –[7.34 µM] | –
